Laboratory results from PubChem BioAssay AID1159580 (chemical genetic matrix, 2015).
Several values for one entry are separate records, joined by “and”; a condition that tells them apart may be missing. Equal values may be shown once. The campaign covered roughly 5,500 compounds. About 2,000 (36%) were called active. Not shown: some 18% with an inconclusive outcome. Cut-off read from the data, not from the text of the source: active = normalized growth mostly below about 0.91 (no sharp cut-off); inconclusive = no clear call, values can overlap the other calls; inactive = mostly above about 0.92. The list shows a part of the results.

Test: chemical genetic growth profiling, strain panel (AID 1159580);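 note: tested at 20 µM; growth read once vehicle control cultures reached saturation at 30 °C; 1 = growth at the plate median or of vehicle wells; lower values mean less growth of the strain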
Settings: S. cerevisiae deletion strains, growth OD

Measured: normalized growth

COc1cc2occc2c2oc(=O)ccc12
active: locus YDL192W, strain arf1, hits give low values 0.887 | locus YDR101C, strain arx1, hits give low values 0.897 | locus YDR195W, strain ref2 1.29 [resistant] | locus YER155C, strain BEM2 (second series), hits give low values 0.821 | locus YJL129C, strain trk1, hits give low values 1.17 [resistant] | locus YKR001C, strain vps1, hits give low values 0.877 | locus YLR320W, strain mms22, hits give low values 0.857 | locus YLR357W, strain rsc2, hits give low values 1.16 [resistant] | locus YLR371W, strain rom2, hits give low values 0.861 | locus YML032C, strain rad52, hits give low values 0.836 | locus YNL248C, strain rpa49, hits give low values 0.681 | locus YOR184W, strain ser1, hits give low values 0.836 | locus YPR163C, strain tif3, hits give low values 0.911
inactive: locus YAL021C, strain ccr4, hits give low values 1.01 | locus YAL026C, strain drs2, hits give low values 0.984 | locus YAL030W, strain snc1, hits give low values 1.01 | locus YBL061C, strain skt5, hits give low values 0.992 | locus YBR009C, strain hhf1, hits give low values 0.982 | locus YBR021W, strain FUR4, hits give low values 0.965 | locus YBR023C, strain chs3, hits give low values 1 | locus YBR171W, strain sec66, hits give low values 1.02 | locus YBR229C, strain ROT2, hits give low values 0.949 | locus YBR231C, strain swc5, hits give low values 0.962 | locus YBR279W, strain paf1, hits give low values 1.01 | locus YCL011C, strain gbp2, hits give low values 1.01 | locus YCL016C, strain dcc1, hits give low values 0.972 | locus YCL029C, strain bik1, hits give low values 0.931 | locus YCL069W, strain vba3, hits give low values 1.03 | locus YCR088W, strain abp1, hits give low values 1.02 | locus YDL005C, strain med2, hits give low values 1.01 | locus YDL035C, strain GPR1, hits give low values 0.92 | locus YDL040C, strain nat1, hits give low values 1.02 | locus YDL074C, strain BRE1, hits give low values 0.842 | locus YDL101C, strain DUN1, hits give low values 0.939 | locus YDL185W, strain tfp1, hits give low values 0.936 | locus YDR001C, strain nth1, hits give low values 1.01 | locus YDR069C, strain doa4, hits give low values 0.98 | locus YDR137W, strain rgp1, hits give low values 1.06 | locus YDR159W, strain sac3, hits give low values 1.01 | locus YDR162C, strain NBP2, hits give low values 0.873 | locus YDR297W, strain sur2, hits give low values 0.998 | locus YDR318W, strain mcm21, hits give low values 0.948 | locus YDR334W, strain swr1, hits give low values 0.969 | locus YDR335W, strain msn5, hits give low values 0.968 | locus YDR388W, hits give low values 0.979 | locus YDR392W, strain spt3, hits give low values 0.792 | locus YDR502C, strain sam2, hits give low values 0.984 | locus YEL003W, strain gim4, hits give low values 0.985 | locus YEL037C, strain rad23, hits give low values 1 | locus YEL061C, strain CIN8 (second series), hits give low values 1 | locus YER015W, strain faa2, hits give low values 1 | locus YER016W, strain bim1, hits give low values 1.02 | locus YER110C, hits give low values 0.936 | locus YER111C, strain swi4, hits give low values 1.02 | locus YER155C, strain BEM2, hits give low values 0.992 | locus YER167W, strain BCK2, hits give low values 0.967 | locus YFR010W, strain ubp6, hits give low values 0.957 | locus YGL078C, strain dbp3, hits give low values 1.02 | locus YGL086W, strain mad1, hits give low values 0.964 | locus YGL167C, strain pmr1, hits give low values 1.02 | locus YGL173C, strain kem1, hits give low values 1.01 | locus YGL227W, strain vid30, hits give low values 1.03 | locus YGL240W, strain doc1, hits give low values 0.92 | locus YGL248W, strain PDE1, hits give low values 0.964 | locus YGL253W, strain hxk2, hits give low values 1.01 | locus YGR078C, strain PAC10, hits give low values 0.95 | locus YGR135W, strain pre9, hits give low values 0.99 | locus YGR252W, strain gcn5, hits give low values 0.865 | locus YHR013C, strain ard1, hits give low values 1.08 | locus YHR027C, strain rpn1, hits give low values 0.998 | locus YHR030C, strain SLT2, hits give low values 0.982 and 0.967 | locus YHR079C, strain IRE1 (second series), hits give low values 0.984 | locus YHR079C, strain IRE1, hits give low values 0.958 | locus YHR094C, strain hxt1, hits give low values 0.975 | locus YHR129C, strain ARP1, hits give low values 0.98 | locus YHR142W, strain chs7, hits give low values 0.961 | locus YHR200W, strain rpn10, hits give low values 0.93 | locus YIL066C, strain RNR3, hits give low values 0.925 | locus YIL073C, strain SPO22, hits give low values 0.944 | locus YIL125W, strain kgd1, hits give low values 0.99 | locus YIR030C, strain dcg1, hits give low values 0.979 | locus YJL092W, strain hpr5, hits give low values 1.02 | locus YJL095W, strain BCK1 (second series), hits give low values 0.998 | locus YJL095W, strain BCK1, hits give low values 0.942 and 0.974 | locus YJL115W, strain asf1, hits give low values 0.991 | locus YJL134W, strain LCB3, hits give low values 0.967 | locus YJL154C, strain vps35, hits give low values 1.02 | locus YJL164C, strain tpk1, hits give low values 0.983 | locus YJL166W, strain qcr8, hits give low values 1.02 | locus YJL168C, strain set2, hits give low values 0.976 | locus YJL187C, strain SWE1 (second series), hits give low values 0.968 | locus YJL187C, strain SWE1, hits give low values 1.02 | locus YJR066W, strain TOR1, hits give low values 0.917 | locus YKL009W, strain mrt4, hits give low values 0.944 | locus YKL068W, hits give low values 1 | locus YKL085W, strain MDH1 (second series), hits give low values 0.991 | locus YKL085W, strain MDH1, hits give low values 0.991 | locus YKL160W, strain elf1, hits give low values 1.01 | locus YKL190W, strain CNB1, hits give low values 0.985 | locus YKR026C, strain gcn3, hits give low values 1.03 | locus YKR091W, strain srl3, hits give low values 1.02 | locus YLL001W, strain dnm1, hits give low values 1 | locus YLL026W, hits give low values 1.02 | locus YLL041C, strain sdh2, hits give low values 1 | locus YLR027C, strain aat2, hits give low values 1.01 | locus YLR039C, strain RIC1, hits give low values 1 | locus YLR058C, strain SHM2, hits give low values 0.976 | locus YLR102C, strain apc9, hits give low values 0.985 | locus YLR113W, strain HOG1, hits give low values 1 | locus YLR221C, strain rsa3, hits give low values 1.02 | locus YLR258W, strain gsy2, hits give low values 1.03 | locus YLR262C, strain YPT6 (second series), hits give low values 1.02 | locus YLR262C, strain YPT6, hits give low values 1.06 | locus YLR268W, strain sec22, hits give low values 0.887 | locus YLR342W, strain FKS1 (second series), hits give low values 0.944 | locus YLR342W, strain FKS1, hits give low values 1.02 | locus YLR370C, strain arc18, hits give low values 1.03 | locus YLR384C, strain iki3, hits give low values 1.01 | locus YLR418C, strain cdc73, hits give low values 0.914 | locus YML016C, strain PPZ1, hits give low values 0.956 | locus YML120C, strain ndi1, hits give low values 1.04 | locus YML124C, strain tub3, hits give low values 0.982 | locus YMR058W, strain fet3, hits give low values 0.988 | locus YMR078C, strain ctf18, hits give low values 0.967 | locus YMR125W, strain sto1, hits give low values 1.02 | locus YMR129W, hits give low values 1.04 | locus YMR205C, strain PFK2, hits give low values 1.03 | locus YMR223W, strain ubp8, hits give low values 0.957 | locus YMR231W, strain pep5, hits give low values 1.01 | locus YMR307W, strain GAS1, hits give low values 0.932 | locus YNL067W, strain RPL9B, hits give low values 0.99 | locus YNL071W, strain lat1, hits give low values 1 | locus YNL183C, strain NPR1, hits give low values 0.935 | locus YNL209W, strain ssb2, hits give low values 0.995 | locus YNL233W, strain BNI4, hits give low values 0.942 | locus YNL250W, strain rad50, hits give low values 0.936 | locus YNL271C, strain bni1, hits give low values 0.97 | locus YNL298W, strain CLA4, hits give low values 0.915 | locus YNL307C, strain MCK1, hits give low values 0.959 | locus YNL322C, strain KRE1 (second series), hits give low values 0.998 | locus YNL322C, strain KRE1, hits give low values 0.99 | locus YNR049C, strain mso1, hits give low values 1.03 | locus YNR052C, strain pop2, hits give low values 0.988 | locus YOL012C, strain htz1 0.958 | locus YOL147C, strain pex11, hits give low values 0.952 | locus YOR001W, strain rrp6, hits give low values 0.985 | locus YOR061W, strain CKA2, hits give low values 0.939 | locus YOR069W, strain VPS5, hits give low values 0.984 | locus YOR070C, strain gyp1, hits give low values 0.995 | locus YOR080W, strain dia2, hits give low values 1.01 | locus YOR083W, strain WHI5, hits give low values 0.955 | locus YOR106W, strain vam3, hits give low values 0.987 | locus YOR136W, strain idh2, hits give low values 0.957 | locus YOR144C, strain elg1, hits give low values 0.95 | locus YOR231W, strain MKK1, hits give low values 0.983 | locus YOR265W, strain rbl2, hits give low values 0.996 | locus YOR270C, strain vph1, hits give low values 0.934 | locus YOR290C, strain snf2, hits give low values 0.963 | locus YOR316C, strain cot1, hits give low values 0.99 | locus YPL051W, strain arl3, hits give low values 0.992 | locus YPL078C, strain atp4, hits give low values 0.987 | locus YPL106C, strain sse1, hits give low values 0.921 | locus YPL240C, strain hsp82, hits give low values 1.01 | locus YPL256C, strain CLN2, hits give low values 1.03 | locus YPR119W, strain clb2, hits give low values 0.992 | locus YPR141C, strain kar3, hits give low values 1 | locus YPR167C, strain met16, hits give low values 0.995 | strain wtn01, hits give low values 0.902
